Measured values from PubChem BioAssay.
Calls of active or inactive are those of the source. Unless noted, no rule for the calls is given here.

Columns and labels:
[1] = tested on: Wnt5a (protein binding on small-molecule microarray); assay: Wnt5a binders on small-molecule microarray, primary screen, biophysical, 635/667 nm fluorescence (AID 1142); details: 635 nm fluorescence, higher = more signal;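 also: fluorescence read at 667 nm with signal to noise per printed feature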
[2] = cell viability in Huh7 cells, primary screen, cytotoxicity control for HCV replication inhibitor project, CellTiter-Glo luminescence, basal, 48 h (AID 1143); details: Huh7 HCV replicon, higher = more signal, called active from +8 up or from −8 down;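 also: Huh7 hepatoma cells carrying a hepatitis C replication reporter with no stimulus; test concentration not given here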
[3] = P. aeruginosa biofilm formation inhibitors, primary screen, PAO1 strain, BacTiter-Glo luminescence, LB-PBS (AID 1144); details: 12 h, higher = more signal
[4] = CREB reporter modulators without forskolin, primary screen, cell-based, PC12, CRE-LacZ reporter, unstimulated (AID 1145); details: no forskolin, luminescence, 4.5 h, higher = more signal, called active from +8 up or from −8 down
[5] = CREB reporter modulators under forskolin, primary screen, cell-based, PC12, CRE-LacZ reporter, forskolin-stimulated (AID 1146); details: luminescence, 4.5 h, higher = more signal, called active from +8 up or from −8 down;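 also: PC12 cells with 6xCRE LacZ reporter stimulated by forskolin 10 µM; beta-galactosidase reporter signal reflecting CREB driven transcription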
[6] = target: Streptavidin (Streptomyces avidinii) (UniProt P22629); assay: streptavidin binders on small-molecule microarray, primary screen, artefact control for SMM compound annotation, biophysical, 635/667 nm fluorescence (AID 1147); details: streptavidin binding, higher = more signal;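 also: signal reflects streptavidin binding to arrayed compounds as a control protein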
Chain of Streptavidin (Streptomyces avidinii) (P22629 whole entry, looked up): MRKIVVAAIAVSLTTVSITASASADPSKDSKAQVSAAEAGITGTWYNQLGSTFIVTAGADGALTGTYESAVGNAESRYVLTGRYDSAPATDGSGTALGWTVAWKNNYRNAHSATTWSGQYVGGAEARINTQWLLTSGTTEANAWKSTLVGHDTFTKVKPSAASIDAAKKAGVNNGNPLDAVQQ

[7] = small-molecule binders of probe aInhba, primary screen, biochemical, small-molecule microarray, 635/667 nm fluorescence (AID 1148); details: higher = more signal;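 also: score merges 667nm spot fluorescence with signal-to-noise for antibody binding to printed compounds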
[8] = target: Torsin-1A (Homo sapiens) (UniProt O14656); assay: torsin A binders from cell lysate, primary screen, small-molecule microarray, wild-type, 635/667 nm (AID 1149); details: COS7 hTOR1A-WT lysate, 635 nm fluorescence, higher = more signal
Chain of Torsin-1A (Homo sapiens) (O14656 whole entry, looked up): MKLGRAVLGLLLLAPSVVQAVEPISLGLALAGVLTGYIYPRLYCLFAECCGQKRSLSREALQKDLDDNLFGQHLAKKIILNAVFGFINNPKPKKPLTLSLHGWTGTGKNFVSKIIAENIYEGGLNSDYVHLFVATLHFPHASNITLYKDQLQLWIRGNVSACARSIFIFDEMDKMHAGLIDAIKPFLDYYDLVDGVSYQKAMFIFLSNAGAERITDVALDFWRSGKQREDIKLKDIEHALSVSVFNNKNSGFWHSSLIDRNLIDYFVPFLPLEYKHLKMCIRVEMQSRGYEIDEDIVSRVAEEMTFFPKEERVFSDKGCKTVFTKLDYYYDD

[9] = target: Torsin-1A (Homo sapiens) (UniProt O14656); assay: small-molecule binders of mutant TOR1A in lysate, primary screen, cell lysate, small-molecule microarray, COS7 lysate, 635/667 nm fluorescence (AID 1150); details: COS7 hTOR1A mutant lysate, 635 nm fluorescence, higher = more signal;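 also: score pools 667 nm emission and signal to noise measuring lysate protein binding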
[10] = tested on: Sonic hedgehog protein (Shh); assay: small-molecule binders of Shh protein, primary screen, biochemical, small-molecule microarray, 635/667 nm fluorescence (AID 1151); details: small-molecule microarray binding, 635 nm fluorescence; higher = more signal;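 also: Shh protein binding to compounds spotted on small-molecule microarray slides; score combines spot fluorescence intensity with signal-to-noise across triplicate slides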
[11] = E. coli DRC41 culture turbidity changes, primary screen, E. coli filamentation inducer project, strain DRC41, OD650, 48 h (AID 1152);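 also: E. coli MC1000 strain DRC41 lacking acrAB efflux pump and sulA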; details: E. coli DRC41 (acrAB sulA), higher = more signal, called active from +8 up or from −8 down
[12] = small-molecule binders of probe aLefty1, primary screen, biochemical, small-molecule microarray, 635/667 nm fluorescence (AID 1153); details: higher = more signal;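 also: score merges spot fluorescence with signal-to-noise ratio from the scanned slide images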
[13] = PSAC antagonists in infected red cells, primary screen, cell-based, P. falciparum Indochina, OD700, 1 h (AID 1154); details: P. falciparum Indochina infected RBC osmotic lysis, higher = more signal, called active from +8 up or from −8 down
[14] = PSAC antagonists in infected red cells, primary screen, cell-based, P. falciparum Indochina, OD700, 2 h (AID 1155);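 also: lysis reports solute entry through the parasite surface anion channel PSAC; channel blockers reduce lysis of infected cells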; details: P. falciparum Indochina infected erythrocytes, osmotic lysis OD700; higher = more signal, called active from +8 up or from −8 down
[15] = osmotic lysis modulators in infected erythrocytes, primary screen, PSAC antagonist project, cell-based, P. falciparum Indochina, OD700, 3 h (AID 1156); details: higher = more signal, called active from +8 up or from −8 down
[16] = PSAC antagonists in infected red cells, primary screen, cell-based, P. falciparum Indochina, OD700, 18 h (AID 1157); details: P. falciparum Indochina infected erythrocytes, osmotic lysis OD700, 18 h; higher = more signal, called active from +8 up or from −8 down
[17] = modulators of S6 phosphorylation in cells, primary screen, cell-based, A549, cytoblot, luminescence, serum-stimulated (AID 1158); details: A549 phospho-S6 cytoblot, 5 h, higher = more signal;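 also: serum-stimulated A549 lung adenocarcinoma cells; signal is phosphorylated S6 detected by cytoblot immunostaining with HRP secondary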
[18] = target: NADPH oxidase 2 (Homo sapiens) (UniProt P04839); assay: NOX2-dependent H2O2 signal modulators, primary screen, NOX inhibitor project, cell-based, HEK293-NOX2, PMA-stimulated, Amplex Red fluorescence (AID 1159); details: 45 min, higher = more signal, called active from +8 up or from −8 down; also: test concentration not given here
Chain of NADPH oxidase 2 (Homo sapiens) (P04839 whole entry, looked up): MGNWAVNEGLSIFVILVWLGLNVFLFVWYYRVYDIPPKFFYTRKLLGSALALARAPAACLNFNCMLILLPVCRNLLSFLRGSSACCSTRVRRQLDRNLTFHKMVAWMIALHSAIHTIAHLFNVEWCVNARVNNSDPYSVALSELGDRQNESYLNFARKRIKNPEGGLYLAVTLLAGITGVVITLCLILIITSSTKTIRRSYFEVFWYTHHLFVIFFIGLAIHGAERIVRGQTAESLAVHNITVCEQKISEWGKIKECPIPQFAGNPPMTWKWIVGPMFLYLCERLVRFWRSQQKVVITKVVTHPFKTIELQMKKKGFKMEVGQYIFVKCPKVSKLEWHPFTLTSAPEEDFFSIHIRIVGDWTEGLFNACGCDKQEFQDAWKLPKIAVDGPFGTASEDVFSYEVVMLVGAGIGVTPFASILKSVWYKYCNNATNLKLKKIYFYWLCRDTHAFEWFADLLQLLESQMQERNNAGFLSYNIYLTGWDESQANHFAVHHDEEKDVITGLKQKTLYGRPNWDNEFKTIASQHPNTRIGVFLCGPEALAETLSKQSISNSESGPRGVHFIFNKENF

[19] = target: NADPH oxidase 4 (Homo sapiens) (UniProt Q9NPH5); assay: NOX4-dependent H2O2 signal modulators, primary screen, NOX inhibitor project, cell-based, HEK293-NOX4, tetracycline-induced, Amplex Red fluorescence (AID 1160); details: 45 min, higher = more signal, called active from +8 up or from −8 down
Chain of NADPH oxidase 4 (Homo sapiens) (Q9NPH5 whole entry, looked up): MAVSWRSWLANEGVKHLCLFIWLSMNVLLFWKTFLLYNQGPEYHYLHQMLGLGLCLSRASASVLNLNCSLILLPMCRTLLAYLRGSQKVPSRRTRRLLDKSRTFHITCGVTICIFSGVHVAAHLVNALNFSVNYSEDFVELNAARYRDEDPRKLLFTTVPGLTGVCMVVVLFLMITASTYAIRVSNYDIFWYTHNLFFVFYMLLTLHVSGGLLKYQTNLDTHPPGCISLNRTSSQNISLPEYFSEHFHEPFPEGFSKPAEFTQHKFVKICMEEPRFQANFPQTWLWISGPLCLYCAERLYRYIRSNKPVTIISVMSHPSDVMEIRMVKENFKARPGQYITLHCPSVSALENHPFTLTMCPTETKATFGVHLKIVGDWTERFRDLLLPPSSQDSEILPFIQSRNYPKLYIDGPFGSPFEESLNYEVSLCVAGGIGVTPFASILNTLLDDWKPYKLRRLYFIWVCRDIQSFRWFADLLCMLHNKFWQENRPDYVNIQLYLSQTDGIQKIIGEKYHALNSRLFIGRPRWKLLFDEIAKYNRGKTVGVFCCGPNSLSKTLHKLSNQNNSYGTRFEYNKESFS

[20] = target: NADPH oxidase 5 (Homo sapiens) (UniProt Q96PH1); assay: NOX5-dependent H2O2 signal modulators, primary screen, NOX inhibitor project, cell-based, HEK293-NOX5, Amplex Red fluorescence (AID 1161); details: HEK293-NOX5, ionomycin, 45 min, higher = more signal
Chain of NADPH oxidase 5 (Homo sapiens) (Q96PH1 whole entry, looked up): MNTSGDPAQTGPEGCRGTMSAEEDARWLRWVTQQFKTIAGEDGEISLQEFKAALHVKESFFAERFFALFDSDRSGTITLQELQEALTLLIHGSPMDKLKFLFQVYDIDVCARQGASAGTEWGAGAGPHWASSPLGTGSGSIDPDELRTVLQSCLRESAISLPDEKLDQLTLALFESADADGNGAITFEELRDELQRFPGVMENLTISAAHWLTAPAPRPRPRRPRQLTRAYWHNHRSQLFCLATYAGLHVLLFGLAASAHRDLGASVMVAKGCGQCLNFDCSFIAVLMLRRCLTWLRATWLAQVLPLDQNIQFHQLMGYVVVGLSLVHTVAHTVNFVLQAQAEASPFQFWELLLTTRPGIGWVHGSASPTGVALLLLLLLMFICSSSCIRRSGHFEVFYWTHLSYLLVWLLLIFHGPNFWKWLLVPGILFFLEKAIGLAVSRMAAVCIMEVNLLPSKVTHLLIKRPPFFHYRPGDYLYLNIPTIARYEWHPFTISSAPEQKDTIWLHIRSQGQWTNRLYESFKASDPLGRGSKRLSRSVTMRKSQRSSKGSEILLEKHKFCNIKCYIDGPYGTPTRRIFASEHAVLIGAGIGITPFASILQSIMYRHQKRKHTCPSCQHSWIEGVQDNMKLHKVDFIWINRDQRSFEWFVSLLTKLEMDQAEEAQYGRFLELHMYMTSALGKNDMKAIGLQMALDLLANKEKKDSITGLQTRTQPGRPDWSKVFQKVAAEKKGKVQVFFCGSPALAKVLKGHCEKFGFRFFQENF

Row | SMILES | composite z-score [1] | z-score [2] | z-score [3] | z-score [4] | z-score [5] | composite z-score [6] | composite z-score [7] | composite z-score [8] | composite z-score [9] | composite z-score [10] | z-score [11] | composite z-score [12] | z-score [13] | z-score [14] | z-score [15] | z-score [16] | z-score [17] | z-score [18] | z-score [19] | z-score [20]
1 | O=C(NCCN1CCOCC1)[C@@H]1c2ccccc2C(=O)N(Cc2cc(C(F)(F)F)cc(C(F)(F)F)c2)[C@H]1c1ccc(CO)cc1 | 0.556 | -0.0199 (inactive) | 0.623 (inactive) | 0.468 (inactive) | -0.713 (inactive) | -0.601 | 0.0154 | -0.027 | 0.133 | -0.211 | -0.0112 (inactive) | 0.0479 | 2.81 (inactive) | 1.44 (inactive) | 0.591 (inactive) | 0.526 (inactive) | -0.474 | -0.0635 (inactive) | 0.271 (inactive) | 2.36
2 | COc1ccc([Si](C)(C)[C@@H]2[C@@H](CC(=O)N3CCC[C@H]3CO)O[C@]3(C(=O)N(Cc4cccc(I)c4)c4ccccc43)[C@H]2C)cc1 | 0.557 | -4.27 (inactive) | 0.452 (inactive) | 0.12 (inactive) | -0.845 (inactive) | 0.168 | -0.0582 | 1.36 | 0.789 | 2.14 | -0.423 (inactive) | -0.111 | 6.47 (inactive) | 0.966 (inactive) | 1.39 (inactive) | 0.917 (inactive) | 2.02 | 2.97 (inactive) | 0.91 (inactive) | 4.33
3 | COc1ccc([C@H]2C[C@H]3C(Br)=C[C@@]2(CO)C(=O)[C@]32CO2)cc1 | 0.0718 | 0.187 (inactive) | -0.23 (inactive) | 0.309 (inactive) | 1.6 (inactive) | -0.264 | -0.0245 | -0.361 | -0.83 | -0.134 | -0.532 (inactive) | -0.144 | -0.0473 (inactive) | 0.316 (inactive) | -0.231 (inactive) | -0.039 (inactive) | -0.578 | 0.24 (inactive) | 0.624 (inactive) | -0.268
4 | COC(=O)[C@@]1(Cc2ccc(OC)cc2)[C@H]2c3cc(C(=O)N4CCCC4)n(CCCNc4ncc(C(F)(F)F)cc4Cl)c3C[C@H]2CN1C(=O)c1ccccc1 | 1.53 | -3.28 (inactive) | 0.0557 (inactive) | 0.769 (inactive) | 0.627 (inactive) | 1.25 | 0.826 | 0.0188 | 0.27 | -0.418 | -1.46 (inactive) | 0.982 | 10.1 (active) | 1.37 (inactive) | 2.15 (inactive) | 1.13 (inactive) | -0.0195 | 0.128 (inactive) | 0.577 (inactive) | 1.65
5 | C#CCN(C/C=C/c1ccccc1)[C@H](CO)c1ccccc1 | 0.325 | -3.79 (inactive) | -0.192 (inactive) | 1.65 (inactive) | -0.121 (inactive) | 0.41 | -0.103 | 0.25 | 0.294 | 0.743 | -1.3 (inactive) | -0.241 | 6.86 (inactive) | 0.893 (inactive) | 0.0025 (inactive) | 0.305 (inactive) | -0.617 | 0.403 (inactive) | 0.04 (inactive) | -3.98
6 | O=C1OCCC/C=C\[C@H]2OC34C=CCN(c5ccc6ccccc6c5)C(=O)[C@H]3N(CCCCCO)C(=O)[C@@H]4C12 (stereo not given in full) | -0.591 | 0.123 (inactive) | 2.33 (inactive) | 0.601 (inactive) | 0.106 (inactive) | -0.773 | -0.209 | -2.04 | -1.51 | -0.0295 | -0.829 (inactive) | -0.147 | 0.29 (inactive) | -0.0458 (inactive) | -0.455 (inactive) | -0.181 (inactive) | -0.839 | 0.814 (inactive) | -0.15 (inactive) | 1.58
7 | O=C(O)[C@@]1(CCS(=O)(=O)c2ccccc2)N=C(c2ccc(OCCCO)cc2)O[C@H]1c1ccccc1 | -0.111 | -0.798 (inactive) | 0.0288 (inactive) | -0.23 (inactive) | -0.324 (inactive) | 1.34 | 0.102 | 1.43 | 1.79 | -0.338 | 0.183 (inactive) | 0.0458 | 22.6 (active) | 4.96 (inactive) | 0.178 (inactive) | 0.789 (inactive) | -0.238 | -0.333 (inactive) | 1.66 (inactive) | 1.26
8 | CC(=O)n1cc(C(O)C2C=CC3C(=O)NC(=O)C3N2Nc2ccccn2)c2ccccc21 (stereo not given) | 0.109 | 0.713 (inactive) | -0.781 (inactive) | -0.14 (inactive) | 0.593 (inactive) | 0.153 | 0.23 | 0.865 | 0.153 | 0.41 | -0.734 (inactive) | -0.101 | 0.625 (inactive) | 0.827 (inactive) | -0.313 (inactive) | 0.679 (inactive) | -0.612 | -1.68 (inactive) | -2.41 (inactive) | -1.58
9 | CO[C@H]1O[C@H](CO)[C@@H](OC(=O)Nc2ccccc2)[C@@H]2OC(=O)[C@@H](Cc3ccc4ccccc4c3)C/C=C/C[C@H](Cc3ccc4ccccc4c3)C(=O)O[C@@H]12 | 0.49 | -3.61 (inactive) | -1.4 (inactive) | 0.502 (inactive) | -0.757 (inactive) | 0.31 | -0.0494 | 0.643 | 1.87 | 0.662 | 2.85 (inactive) | 0.0167 | 2.71 (inactive) | -0.0552 (inactive) | -1.94 (inactive) | -1.83 (inactive) | 0.77 | 0.829 (inactive) | 0.884 (inactive) | -0.542
